Reference: PubChem BioAssay (Tox21)
Results filed as inconclusive are left out. Active and inactive are the calls of the source. Unless noted, calls come from the whole dose curve; as a rule, active = well fitted curve in the direction sought with a large enough effect in the repeat runs; inconclusive = weak or mixed curves; inactive = no such curve, though single readings can be large; an effect the other way counts as inactive or inconclusive.

Assays:
[1] = qHTS assay to identify small molecule agonists of the vitamin D receptor (VDR) signaling pathway - cell viability counter screen (AID 743224); note: series mostly up to about 63 µM; % is set by controls: 0 for no effect and ±100 for the full control effect; nearly all actives have a fitted effect of over 50% in size
Summary of the method: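 In parallel with the bla FRET readout, cytotoxicity toward VDR-bla cells after 16 h compound exposure was assessed by CellTiter-Glo, with luminescence recorded after a 30 min room-temperature incubation.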

[2] = qHTS assay to identify small molecule antagonists of the vitamin D receptor (VDR) signaling pathway - cell viability counter screen (AID 743225); note: % is set by controls: 0 for no effect and ±100 for the full control effect; nearly all actives have a fitted effect of over 50% in size
Summary of the method: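 Same-well multiplex: following 16 h treatment of HEK 293T cells carrying a UAS-driven beta-lactamase reporter with compound and agonist (3 nM final), and a 2 h FRET substrate step, CellTiter-Glo was added and luminescence read after 30 min.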

[3] = qHTS assay to identify small molecule agonists of the NFkB signaling pathway (AID 1159509; active = well fitted curve in the direction sought with a large enough effect in the signal ratio in the repeat runs, not every such curve was filed as active; the % refers to the signal ratio; note: series mostly up to about 61 µM; % is set by controls: 0 for no effect and ±100 for the full control effect)
Summary of the method: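 Beta-lactamase reporter assay run in quantitative high-throughput format on an NF-kB-responsive ME-180 line, with 5 hr compound treatment and a FRET-based blue/green fluorescence readout.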

[4] = qHTS assay to identify small molecule agonists of the NFkB signaling pathway - cell viability counter screen (AID 1159515; calls by dose curve; note: series mostly up to about 61 µM; % is set by controls: 0 for no effect and ±100 for the full control effect; nearly all actives have a fitted effect of over 55% in size)
Summary of the method: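 Plate 2,000 NFkB-bla ME-180 cells/well; incubate overnight. Add compounds, 5 hr at 37 C. Add FRET substrate, 1.5 hr RT. Add CellTiter-Glo, 30 min RT; read luminescence.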

[5] = qHTS assay to identify small molecule agonists of the endoplasmic reticulum stress response signaling pathway (AID 1159516; active = well fitted activation curve with a large enough effect in the signal ratio in the repeat runs, not every such curve was filed as active; the % refers to the signal ratio; note: % is set by controls: 0 for no effect and ±100 for the full control effect)
Summary of the method: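 Beta-lactamase expression from the ER stress response element in HeLa reporter cells is quantified with the LiveBLAzer B/G FRET substrate, read at 405 nm excitation after 2 hr at room temperature, following 5 hr compound treatment at 37 C.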

[6] = qHTS assay to identify small molecule agonists of the endoplasmic reticulum stress response signaling pathway - cell viability counter screen (AID 1159517; calls by dose curve; note: series mostly up to about 61 µM; % is set by controls: 0 for no effect and ±100 for the full control effect; nearly all actives have a fitted effect of over 50% in size)
Summary of the method: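 After overnight attachment, ESRE-bla HeLa cells were treated with Tox21 library compounds for 5 hr. CellTiter-Glo luminescence, read 30 min post-addition at room temperature, reported viability.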

[7] = qHTS assay to identify small molecule antagonists of the retinoid-related orphan receptor gamma (ROR-gamma) signaling pathway - cell viability counter screen (AID 1159520); note: % is set by controls: 0 for no effect and ±100 for the full control effect; nearly all actives have a fitted effect of over 50% in size
Summary of the method: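 Cytotoxicity was read from cellular ATP (CellTiter-Glo luminescence) after 16 hr at 37 C with 1 uM doxycycline induction. The inducer was added 2 hr after compound transfer to Tet-on ROR gamma CHO cells.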

[8] = target: Nuclear receptor ROR-gamma (Homo sapiens) (UniProt P51449); test: qHTS assay to identify small molecule antagonists of the retinoid-related orphan receptor gamma (ROR-gamma) signaling pathway (AID 1159521)
Summary of the method: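 Inducible-expression reporter assay: doxycycline (1 uM final) switched on RORγ in CHO cells bearing a ROR response element-luciferase construct, with test compounds present from 2 h beforehand. Decreased luminescence after 16 h defined antagonist activity.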

[9] = qHTS assay to identify small molecule agonists of the AP-1 signaling pathway - cell viability counter screen (AID 1159525; calls by dose curve; note: nearly all actives have a fitted effect of over 55% in size)
Summary of the method: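 Intracellular ATP by Cell Titer Glo luminescence (30 min, RT) in the same ME-180 AP-1-bla wells after the 5 h compound exposure at 37 °C. Normalised to tetra n-octyl ammonium bromide and DMSO controls.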

[10] = qHTS assay to identify small molecule agonists of the AP-1 signaling pathway (AID 1159526; calls by dose curve; note: % is set by controls: 0 for no effect and ±100 for the full control effect)
[11] = qHTS assay to identify small molecule agonists of the RXR signaling pathway - cell viability counter screen (AID 1159529)
Summary of the method: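 Counter screen: CellTiter-Glo luminescence. Cells: RXR-alpha-UAS-bla HEK 293T. Medium: 2% charcoal-stripped FBS. Treatment: 16 h, 37 C. Reagent incubation: 30 min, RT.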

[12] = qHTS assay to identify small molecule antagonists of the retinoid acid receptor (RAR) signaling pathway - cell viability counter screen (AID 1159551); note: % is set by controls: 0 for no effect and ±100 for the full control effect; nearly all actives have a fitted effect of over 35% in size
Summary of the method: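 Viability of C3RL4 cells is quantified from ATP by luminescence after 6 h treatment at 37 C with compounds and 1 uM retinol.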

[13] = qHTS assay to identify small molecule antagonists of the retinoic acid receptor (RAR) signaling pathway (AID 1159552)
Summary of the method: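 Antagonism of retinol-induced RARE reporter activity was measured in C3RL4 cells. Exposure to compounds and 1 uM final retinol lasted 6 hr at 37 C, with luminescence as endpoint.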

[14] = qHTS assay to identify small molecule agonists of the retinoic acid receptor (RAR) signaling pathway (AID 1159553); note: % is set by controls: 0 for no effect and ±100 for the full control effect
Summary of the method: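 Compounds dissolved in DMSO were pinned onto C3RL4 cells seeded the previous day, and plates were held 6 hr at 37 C. RARE-driven luciferase output was then read by luminescence.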

[15] = target: Retinoic acid receptor RXR-alpha (Homo sapiens) (UniProt P19793); test: qHTS assay to identify small molecule agonists of the RXR signaling pathway (AID 1159527; calls by dose curve; note: % is set by controls: 0 for no effect and ±100 for the full control effect; nearly all actives have a fitted effect of over 35% in size)
Summary of the method: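 Compounds in DMSO were added to RXR-alpha-UAS-bla HEK 293T cells kept in 2% charcoal-stripped serum, and incubated 16 hr at 37 C with 5% CO2. Reporter signal came from a 2 hr B/G FRET substrate step.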

[16] = qHTS assay to identify small molecule antagonists of the estrogen related receptor (ERR) signaling pathway - cell viability counter screen (AID 1224818)
Summary of the method: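 Cytotoxicity check run alongside the ERR antagonist screen: cells exposed to test compounds 17.5 h at 37 C, viability taken as CellTiter-Fluor fluorescence intensity.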

[17] = qHTS assay to identify small molecule antagonists of the estrogen related receptor (ERR) signaling pathway (AID 1224819)
Summary of the method: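 ERR reporter cells were plated at 2,000 cells/well and left 6 h at 37 C/5% CO2 before pin-tool transfer of compounds in DMSO. After 18 h at 37 C, One-Glo was added and luminescence was read 30 min later at room temperature.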

[18] = qHTS assay to identify small molecule agonists of the estrogen related receptor (ERR) signaling pathway (AID 1224820); note: % is set by controls: 0 for no effect and ±100 for the full control effect
Summary of the method: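 Following a 6 h settling period, 2,000 ERR cells per well receive DMSO-dissolved compounds by pin tool and incubate 18 h at 37 C; agonist activity is scored from One-Glo luminescence read 30 min post-addition.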

[19] = test system: estrogen-related receptor alpha (ERRalpha) with PGC-1alpha coactivator, human; test: qHTS assay to identify small molecule antagonists of the estrogen related receptor signaling pathway with the pleiotropic PPARgamma coactivator (PGC) (AID 1224821; calls by dose curve)
Summary of the method: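 Screening used NTP's PGC/ERR cells, dosed via pin tool with compound in DMSO alongside positive and negative controls. After 18 h at 37 C, One-Glo reagent sat 30 min at room temperature before luminescence detection.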

[20] = qHTS assay to identify small molecule antagonists of the estrogen related receptor signaling pathway with the pleiotropic PPARgamma coactivator (PGC) cell viability counter screen (AID 1224822)
Summary of the method: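 Viable cell signal (CellTiter-Fluor, 30 min, 37 C/5% CO2) was measured in PGC/ERR cells after a 17.5 h compound incubation.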

Retinoic acid receptor RXR-alpha (Homo sapiens), sequence (P19793 whole entry, looked up): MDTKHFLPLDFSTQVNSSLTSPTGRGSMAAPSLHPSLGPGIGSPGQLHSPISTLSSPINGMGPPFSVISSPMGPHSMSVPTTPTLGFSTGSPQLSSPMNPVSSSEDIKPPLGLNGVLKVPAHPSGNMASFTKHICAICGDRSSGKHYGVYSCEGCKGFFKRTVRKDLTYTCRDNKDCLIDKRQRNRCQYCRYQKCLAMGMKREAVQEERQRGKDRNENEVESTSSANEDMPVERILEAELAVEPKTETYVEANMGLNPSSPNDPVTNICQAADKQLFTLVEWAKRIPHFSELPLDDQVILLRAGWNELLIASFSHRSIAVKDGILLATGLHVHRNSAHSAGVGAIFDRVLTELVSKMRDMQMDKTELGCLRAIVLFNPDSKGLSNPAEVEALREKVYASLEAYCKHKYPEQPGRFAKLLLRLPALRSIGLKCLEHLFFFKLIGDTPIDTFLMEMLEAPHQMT

C=C[Si](OC(=C)C)(OC(=C)C)OC(=C)C
inactive: Potency [1] | Potency [2] | outcome [3] | outcome [4] | outcome [5] | outcome [6] | outcome [7] | Potency [8] | Potency [9] | outcome [10] | Potency [11] | outcome [12] | Potency [13] | Potency [14]

C[C@](N)(Cc1ccc(O)cc1)C(=O)O
inactive: activity change, negative = cytotoxicity [1] -0.278% [at 5.95 µM] | activation [3] 0.267% [at 6.95 µM] | activity, negative = cytotoxic [4] 2.4% [at 6.95 µM] | activity change, negative = cytotoxicity [6] -6.6% [at 6.95 µM] | activity, negative = cytotoxicity [7] 1.71% [at 8.39 µM] | activity change, negative = inhibition [8] 10.5% [at 8.39 µM] | viability change, negative = cytotoxic [9] 6.35% [at 6.97 µM] | activation [10] -6.83% [at 6.97 µM] | activation [15] 8.62% [at 6.98 µM] | activity change, negative = cytotoxicity [11] 10.7% [at 6.97 µM] | activity change, negative = cytotoxicity [12] 0.103% [at 8.39 µM] | activity, negative = inhibition [13] -1.72% [at 8.39 µM] | activation [14] -0.945% [at 8.36 µM] | outcome [16] | outcome [17] | outcome [18] | outcome [19] | outcome [20]

C[C@H](NC(CCc1ccccc1)C(=O)O)C(=O)N1CCC[C@H]1C(=O)O (some centres not stated)
inactive: Potency [1] | Potency [2] | outcome [3] | outcome [4] | outcome [6] | outcome [7] | Potency [8] | Potency [9] | outcome [10] | Potency [15] | Potency [11] | outcome [12] | Potency [13] | Potency [14] | outcome [16] | outcome [17] | outcome [18] | outcome [19] | outcome [20]

CCCC(=O)O[C@]1(C(=O)CO)CC[C@H]2[C@@H]3CCC4=CC(=O)CC[C@]4(C)[C@H]3[C@@H](O)C[C@@]21C
inactive: Potency [1] | Potency [2] | outcome [3] | outcome [4] | outcome [5] | outcome [6] | outcome [7] | Potency [8] | Potency [9] | outcome [10] | Potency [11] | outcome [12] | Potency [13] | Potency [14]

CCOC(=O)c1c(C)n(C)c2ccc(O)cc12
inactive: Potency [1] | outcome [3] | outcome [4] | outcome [5] | outcome [6] | outcome [7] | Potency [8] | Potency [9] | outcome [10] | Potency [11] | outcome [12] | Potency [14]

CC(C)NCC(O)c1ccc(NS(C)(=O)=O)cc1 (configuration not stated)
inactive: Potency [1] | Potency [2] | outcome [3] | outcome [4] | outcome [5] | outcome [6] | outcome [7] | Potency [8] | Potency [9] | outcome [10] | Potency [11] | outcome [12] | Potency [13] | outcome [16] | outcome [20]
